Screening data deposited in PubChem BioAssay by several laboratories.
Shown are actives, neighbours in structure and some others; about 4.9% of the full set was active somewhere.
CSC inhib: cancer stem cell viability inhibitors, primary screen, luminescence; cancer stem cell-like cells viability; inhibition, % at 7.5 µM; 1.1% of 300,000 active; in the data active = inhibition above about 75%; inconclusive = no clear call, values can overlap the other calls; tested in HMLE shEcad cells
Mdm2-MdmX inh: inhibitors of human Mdm2-MdmX association, primary screen, cell-based, luminescence, split luciferase, SaOS-2, uHTS; SaOS-2 split-luciferase Mdm2/MdmX complementation; inhibition, % at 8 µM; AID 485346, 2010; 3% of 330,000 active;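 active = inhibition of at least 50% at 8 µM in the primary screen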
Calb FLC: C. albicans growth inhibition with fluconazole, primary screen, CaCi-2 strain, Alamar Blue fluorescence; growth inhibition, % (concentration not given with the values); C. albicans CaCi-2 (fluconazole-resistant clinical isolate) + fluconazole, 48 h; 0.57% of 300,000 active;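 active = growth inhibition above about 58% in most replicates, limit read from the data, passing the limit was not always enough; inconclusive = exactly half the replicates above a set limit; inactive = most replicates below a set limit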;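 note: all wells also contain fluconazole at 8 µg/ml as a sub-toxic cotreatment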
PP5 primary: PP5 phosphatase inhibitors, primary screen, biochemical, fluorescence. 0.18% of 320,000 active. AID 1987, 2009. Serine/threonine-protein phosphatase 5 (Homo sapiens), P53041. inhibition, % at 6.7 µM. purified PP5c, OMFP substrate fluorescence;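 active = inhibition above the campaign's mean inhibition across all tested compounds plus 3 SD, cut at about 9.5% in these data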
PP1 inh: PP1-alpha phosphatase inhibitors, primary screen, counter-screen for PP5 inhibitor project, biochemical, fluorescence, OMFP substrate, single point; Serine/threonine-protein phosphatase PP1-alpha catalytic subunit (Homo sapiens), P62136; 0.9% of 320,000 active; inhibition, % at 6.7 µM; purified PP1alpha; AID 2235, 2010;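 active = inhibition above the mean inhibition of all tested compounds plus 3 SD, computed separately for each screening campaign, cut at about 15% in these data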
Target sequence (P62136 whole entry, looked up): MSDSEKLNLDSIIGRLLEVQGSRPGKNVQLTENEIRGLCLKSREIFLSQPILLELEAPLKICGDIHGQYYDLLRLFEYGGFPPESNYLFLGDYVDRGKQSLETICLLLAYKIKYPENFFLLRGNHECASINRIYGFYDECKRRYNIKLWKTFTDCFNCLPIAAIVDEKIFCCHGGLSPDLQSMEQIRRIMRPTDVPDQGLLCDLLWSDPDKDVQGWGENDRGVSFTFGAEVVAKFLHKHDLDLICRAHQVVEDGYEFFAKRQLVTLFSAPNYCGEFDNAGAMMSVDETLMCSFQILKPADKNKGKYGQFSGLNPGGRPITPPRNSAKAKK
Beta apoptosis: inhibitors of cytokine-induced beta cell apoptosis, primary screen, luminescence | protection from apoptosis, % (no concentration beside the values) | AID 435005, 2010 | INS-1E cytokine-induced death, ATP luminescence, 48 h; percent of positive-control rescue, neutral wells zero | 0.8% of 300,000 active;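 active = Every replicate reaches about 75%, or at least half do and their mean reaches it too, limit read from the data; inconclusive = At least half of replicates reach the limit but their mean does not; inactive = Under half of replicates reach the limit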;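 note: higher means more ATP so stronger rescue from cytokine killing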
Mdm2 MdmX conf: Mdm2-MdmX complex disruptors, retested hits, confirmation, luminescence, single concentration | shares compounds with Mdm2-MdmX inh | AID 489028, 2010 | 55% of 10,000 active | inhibition, % at 8 µM | Mdm2-MdmX binding, luminescent assay; in the data active = inhibition above about 40%
FLuc counter: full-length luciferase signal inhibition, confirmation, counter-screen for Mdm2/MdmX interaction inhibitor project, cell-based, single concentration, SaOS-2 | shares compounds with Mdm2-MdmX inh | SaOS-2 full-length luciferase counterscreen, luminescence | inhibition, % at 8 µM | 77% of 6,200 active | AID 504607, 2011;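 active = mean inhibition at 8 µM reaching about 37%, which flags the compound as non-specific, limit read from the data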;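 note: p53-null SaOS-2 cells with luciferase driven by a doxycycline-inducible promoter; compound on cells about two nights before reading with doxycycline added after day one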
Each line names hits and unclear results; the compound was inactive in the other large screens (follow-up assays come after a bar, where shown).

c1cnc2c(c1)ccc1cccnc12	Mdm2-MdmX inh 77, Calb FLC 110 | Mdm2 MdmX conf 82 | FLuc counter 50
CC1(C)CC(c2nc(-c3ccc([N+](=O)[O-])cc3)cs2)CCO1 (stereo not drawn)	none
C=CCc1ccccc1OCC(=O)N/N=C/c1ccc(OC(C)=O)cc1OC(C)=O	CSC inhib 77, Mdm2-MdmX inh 52 | Mdm2 MdmX conf 51 | FLuc counter 37
O=C(CN1C(=O)S/C(=C/c2ccncc2)C1=O)N1CCOCC1	Mdm2-MdmX inh 65 | Mdm2 MdmX conf inactive
Cc1ccc2ncnc(Nc3cccc(C(=O)O)c3)c2c1	none
CC1=CC(=O)C(C(C)=Nc2ccccc2Cl)C(=O)O1 (stereo not drawn)	none
COC(=O)[C@@H]1CC[C@H](C)[C@@H](c2ccc(C)cc2)N1C(=O)c1ccc(/C=N/O[C@@H](C)c2cn([C@H](CO)Cc3ccccc3)nn2)cc1	Mdm2-MdmX inh 87.7 | Mdm2 MdmX conf 65.7 | FLuc counter 50.7
Cc1ccc(N(CC(=O)Nc2cc(Cl)ccc2Oc2ccccc2)S(C)(=O)=O)cc1C	Mdm2-MdmX inh 52 | Mdm2 MdmX conf inactive
O=C(NCc1ccc2c(c1)OCO2)c1nc(S(=O)(=O)Cc2ccccc2F)ncc1Cl	CSC inhib inconclusive, Mdm2-MdmX inh 77.6 | Mdm2 MdmX conf 52.2 | FLuc counter 51.2
Cc1cc(NO)c(C(C)C)cc1N=O	Mdm2-MdmX inh 60 | Mdm2 MdmX conf inactive
CSCCC(NC(=O)c1ccccc1C)C(=O)O (stereo not drawn)	none
COc1cccc(Oc2nnnn2-c2ccccc2)c1	none
Cc1sc2ncnc(N3CCC(C(=O)Nc4ccc(S(N)(=O)=O)cc4)CC3)c2c1C	Mdm2-MdmX inh 61 (no result: CSC inhib, Calb FLC) | Mdm2 MdmX conf 43 | FLuc counter 72
O=C(CSc1nnc(-c2ccco2)o1)NC1CCCCC1	none
CCOC(=O)C1=C(C)N=c2s/c(=C3/C(=O)Nc4ccccc43)c(=O)n2C1c1ccc(C)cc1 (stereo not drawn)	Mdm2-MdmX inh 70 | Mdm2 MdmX conf inactive
O=C(/C=C/c1ccc2c(c1)OCO2)Nc1nc2ccc(F)cc2s1	Mdm2-MdmX inh 73 | Mdm2 MdmX conf inactive
CC(=O)Nc1ccc(S(=O)(=O)NCCCN2CCN(Cc3ccccc3)CC2)cc1Cl	none
O=C(Nc1nc(-c2ccccc2)cs1)C1CCCN(S(=O)(=O)c2cccc([N+](=O)[O-])c2)C1 (stereo not drawn)	none (no result: Beta apoptosis)
O=C(c1ccc(Cl)cc1)C(CN1CCCC1)c1ccccc1 (stereo not drawn)	Mdm2-MdmX inh 71 | Mdm2 MdmX conf inactive
O=C(NCC1CCCO1)C1CCCN(S(=O)(=O)c2ccc(Cl)cc2)C1 (stereo not drawn)	none
O=Cc1ccc(O)c2ncccc12	Mdm2-MdmX inh 56, Calb FLC 94 (no result: CSC inhib, PP5 primary, PP1 inh, Beta apoptosis) | Mdm2 MdmX conf inactive
COc1ccc(C(=O)/C=C/C(=O)N(CC(=O)NC2CCCCC2)CC2CCCO2)c(O)c1 (stereo not drawn)	Mdm2-MdmX inh 60 | Mdm2 MdmX conf inactive
O=C(O)[C@H]1CCCC[C@H]1C(=O)Nc1ccc(Nc2ccccc2)cc1	none
COc1cccc(N=Nc2c(N)[nH]n3c(=O)cc(-c4ccccc4)nc23)c1	Mdm2-MdmX inh 61.7 | Mdm2 MdmX conf inactive
CCCOc1ccc(C(F)(F)F)cc1NC(=O)C1CC(=O)N(Cc2ccco2)C1 (stereo not drawn)	none (no result: CSC inhib, Calb FLC)
CCOc1cc(N2CCOCC2)c(OCC)cc1NC(=O)CSc1nnc(N)s1	none (no result: CSC inhib, Calb FLC, PP5 primary, PP1 inh)
COC/C=C/C1=CC2=CC(=O)C(C)(OC(=O)c3cnc4ccccc4n3)C(=O)C2=CN1CC1CC1 (stereo not drawn)	none
COCCCNC(=S)Nc1cc2oc3ccccc3c2cc1OC	Mdm2-MdmX inh 55 (no result: PP5 primary, PP1 inh) | Mdm2 MdmX conf 41 | FLuc counter 90
O=C(Nc1nc2ccc(S(=O)(=O)N3CCCC3)cc2s1)C1CCCCC1	Mdm2-MdmX inh 66 | Mdm2 MdmX conf 57 | FLuc counter 70
COc1ccccc1OCC(=O)N/N=C/c1c(O)ccc2ccccc12	Mdm2-MdmX inh 82 | Mdm2 MdmX conf 78 | FLuc counter inactive
Cc1nccn1CCOc1ccccc1Cl	none (no result: CSC inhib, PP5 primary, PP1 inh, Beta apoptosis)
Cc1cc(C)nc(/N=C(\N)Nc2cccc(OCc3ccccc3)c2)n1	Mdm2-MdmX inh 73 | Mdm2 MdmX conf 50 | FLuc counter 66
O=C(CCN1C(=O)/C(=C\c2cccc(Br)c2)SC1=S)N1CCOCC1	Mdm2-MdmX inh 61 | Mdm2 MdmX conf 47 | FLuc counter inactive
NS(=O)(=O)c1ccc2nc(NC(=O)c3ccc4c(c3)OCCO4)sc2c1	Mdm2-MdmX inh 76 (no result: Calb FLC) | Mdm2 MdmX conf inactive
COc1ccc(NC(=O)c2cc3ccccc3oc2=O)c(OC)c1	none
CCOC(=O)c1ccc(NC(=O)COc2ccc(CNCCO)cc2OCC)cc1	none
O=C(Cc1ccccc1)N/N=C/c1cc(Br)cc(Cl)c1O	Mdm2-MdmX inh 58.6, Calb FLC 114.4 (no result: Beta apoptosis) | Mdm2 MdmX conf 68.4 | FLuc counter inactive
O=C(O)c1ccc(Cl)c(S(=O)(=O)NC(Cc2ccccc2)C(=O)O)c1 (stereo not drawn)	none
CCN(CC)C(=O)[C@H]1C[C@H](CC(=O)NCc2ccc(OC)c(OC)c2)C(=O)N2CCc3c([nH]c4ccc(Cl)cc34)[C@]12C	none (no result: CSC inhib, Calb FLC, PP5 primary, PP1 inh, Beta apoptosis)
CSc1nnc2c3ccccc3n(Cc3ccccc3)c2n1	none
O=C(NCc1nc2ccccc2[nH]1)C1=C[C@H](C2CC2)C[C@H](OCc2ccc(CO)cc2)O1	none
CCCC(=O)Nc1ccc(C2C(=O)c3ccccc3C2=O)cc1	none
Nc1cccc([N+](=O)[O-])c1	none
O=C(CN1C(=O)c2ccccc2S1(=O)=O)c1ccccc1	Mdm2-MdmX inh 78 | Mdm2 MdmX conf 65 | FLuc counter 98
O=C(/C=C/c1ccccc1)NC(NC(=S)Nc1ccc(Cl)cc1)C(Cl)(Cl)Cl (stereo not drawn)	Mdm2-MdmX inh 60 | Mdm2 MdmX conf 62 | FLuc counter inactive
Cc1cc(OCC(=O)N(Cc2cccs2)C2CCS(=O)(=O)C2)ccc1Cl (stereo not drawn)	none (no result: CSC inhib)
CC(C)(C)OC(=O)CC[C@@H](C(=O)NCCCCCCCCCCC(=O)N1CCN(C(=O)OC(C)(C)C)CC1)n1cc(CCCCCNC(=O)OC(C)(C)C)nn1	none (no result: Calb FLC)
Cc1nc(C(=O)NC(C)C)nn1-c1cc(Cl)cc(Cl)c1	none
O=C(c1ccc(F)cc1)C(CN1CCOCC1)c1ccccc1 (stereo not drawn)	Mdm2-MdmX inh 64 (no result: CSC inhib, Beta apoptosis) | Mdm2 MdmX conf 43 | FLuc counter 38
O=C1CN(C(=O)COC(=O)CNS(=O)(=O)/C=C/c2ccccc2)c2ccccc2N1	none
CCCCOc1ccc(CN=C(N)N)cc1Cl	none
